Assay results published in PubChem BioAssay AID504375 (National Center for Advancing Translational Sciences (NCATS), 2011).
About 25 (2%) of roughly 1,600 compounds were called active. About 7% were inconclusive and are not listed. Calls come from the whole dose curve; as a rule, active = well fitted inhibition curve with a large enough effect; inconclusive = small, poorly fitted or top-dose-only effect, or effect the other way; inactive = no such curve, though single readings can be large or run the other way. What follows is part of a selection rich in actives, with near analogues and random picks from the rest.

target: Runt-related transcription factor 1 (Homo sapiens) + Core-binding factor subunit beta (Homo sapiens) (UniProt Q01196+Q13951); assay: qHTS Assay for Compounds Blocking the Interaction Between CBF-beta and RUNX1 for the Treatment of Acute Myeloid Leukemia: Hit Validation with Orthogonal Assay; conditions: CBFbeta-RUNX1 binding orthogonal assay, biochemical; series mostly up to 41 µM; activity change, negative = inhibition: at the top concentration
Source text: NIH Chemical Genomics Center [NCGC]
NIH Molecular Libraries Probe Production centers Network [MLPCN]
Assay Submitter (PI): Paul Liu
Core Binding Factor (CBF) abnormalities are associated with 20-25% of all acute myeloid leukemias (AML), of which 5-10% are further sub classified as acute myelomonocytic leukemia with eosinophilia, also known as M4Eo in the FAB classification scheme. This subtype of leukemia is usually associated with chromosome 16 inversion (p13:q22). Chromosome 16 inversion results in formation of the fusion oncogene CBFB-MYH11, which encodes the fusion protein CBF-beta-SMMHC.
It has been hypothesized that the interference of CBF-beta and RUNX1 binding could have therapeutic implications for patients with CBF mediated leukemias. We developed a CBF-beta and RUNX1 binding assay in AlphaScreenTM format and optimized it for high throughput screening to search for inhibitors. The goal of this project is to screen MLPCN's compound collection (MLSMR) for identifying the inhibitors of the interaction between CBF-beta and RUNX1 proteins as research probes. If these probes work well in the animal models, the ultimate goal of this project is to development a new drug treatment for this disease.
This assay can not be used to assess how apparent inhibitors interfere with protein binding, and whether inhibitors specifically bind to either protein. Disruption of this protein-protein interaction, through any mechanism, is the intended target activity.
The present data set was run to confirm the activity of hits from the primary screen using an orthogonal assay technology for measuring protein-protein interaction disruption.
A TR-FRET (time resolved fluorescence resonance energy transfer) assay was performed using the same assay buffer, protein concentrations and incubation times as described previously in the AlphaScreen assay, except that terbium (Tb+) labeled anti-his-antibody and XL665 linked streptavidin were used to capture the binding signal. The Tb+ labeled anti-his-antibody captures His(6)-CBF and XL665 linked streptavidin binds to biotin-RUNX1. The binding of RUNX1 to CBFbrings Tb+ and XL665 to proximity resulting in a TR-FRET signal. Briefly, in a white 384-well plate, 10 µl/well of mixture of biotin-RUNX1 and His(6)-CBFwere incubated with 10 µl/well buffer (positive control) or 10 µl/well compounds (negative control) for 20 min followed by an addition of 10 µl/well of Tb+ labeled anti-his(6)-antibody and XL665 linked streptavidin. After 90 min of incubation in the dark, the assay plate was measured in the Envision plate reader using TR-FRET detection mode. For the 1536-well plate format, 3 µl/well mixture of biotin-RUNX1 and His(6)-CBF (30 nM per protein) was incubated with 23 nl/well compound (dissolved in 100% DMSO) or the equivalent DMSO concentration (positive control) for 30 min followed by the addition of 1 µl/well of 0.44 ng Tb+ labeled anti-his(6)-antibody and 5 nM streptavodin-XL665. After 90 min of incubation, the assay plate was measured in the Envision plate reader.
The TR-FRET assay for detecting interaction between HIV-I Tat and […] was similarly performed with the recombinant full-length HIV-I Tat CLADE B and HIV-I Tat Biotin conjugated proteins supplied by Diatheva (Fano, Italy). Briefly, the His-CBF and Biotin-RUNX1 complex at a working concentration of 83.3 nM per protein were pre-incubated in assay buffer for 10 minutes on ice. Then HIV-I Tat or unlabeled CBF were added to reach final concentrations (Supplementary Figure 4b) and incubated for 5 minutes. Finally anti-His antibody and streptavidin-XL665 at a final concentration of 2.2 ng and 5 nM, respectively, were added to the plate, which was incubated for 1 hr prior to reading on the PerkinElmer Envision plate reader.
Keywords: MLSMR, MLPCN, NIH Roadmap, qHTS, NCGC, Core binding factor, CBF, CBF-beta, Acute myeloid leukemia
% is set by controls: 0 for no effect and ±100 for the full control effect; potency is the fitted concentration of half-maximal effect.

Chain of Runt-related transcription factor 1 (Homo sapiens) + Core-binding factor subunit beta (Homo sapiens) (Q01196 whole entry, looked up): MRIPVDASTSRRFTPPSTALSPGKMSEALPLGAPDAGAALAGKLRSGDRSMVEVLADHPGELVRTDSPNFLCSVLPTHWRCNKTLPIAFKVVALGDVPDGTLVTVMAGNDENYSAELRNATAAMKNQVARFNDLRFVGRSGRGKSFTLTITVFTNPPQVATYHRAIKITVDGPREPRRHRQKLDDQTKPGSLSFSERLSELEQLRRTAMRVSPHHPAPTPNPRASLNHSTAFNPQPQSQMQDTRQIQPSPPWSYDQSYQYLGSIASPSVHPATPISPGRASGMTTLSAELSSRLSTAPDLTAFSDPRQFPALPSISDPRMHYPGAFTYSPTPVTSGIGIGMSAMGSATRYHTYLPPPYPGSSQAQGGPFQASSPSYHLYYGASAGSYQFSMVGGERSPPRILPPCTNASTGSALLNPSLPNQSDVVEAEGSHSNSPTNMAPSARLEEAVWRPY
Chain of Runt-related transcription factor 1 (Homo sapiens) + Core-binding factor subunit beta (Homo sapiens) (Q13951 whole entry, looked up): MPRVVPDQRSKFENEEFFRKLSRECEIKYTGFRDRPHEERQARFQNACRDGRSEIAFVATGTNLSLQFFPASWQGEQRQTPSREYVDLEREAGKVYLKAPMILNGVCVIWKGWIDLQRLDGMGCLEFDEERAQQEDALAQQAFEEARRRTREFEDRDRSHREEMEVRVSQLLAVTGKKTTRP

Potency, active:
CCc1cccc(NC(=O)CCCCCC2NC(=O)NC2C)c1 (stereo not given) 56.2 nM
Oc1cccc(O)c1O 888 nM
O=C(O[C@@H]1OC2COC(=O)c3cc(O)c(O)c(O)c3-c3c(cc(O)c(O)c3O)C(=O)O[C@@H]([C@H]1O)[C@@H]2O)c1cc(O)c(O)c(O)c1 891 nM
O=C1c2ccccc2C(=O)N1/N=C/c1ccc(O)c(O)c1O 2820 nM
NC(Cc1ccc(O)c(O)c1)C(=O)O (stereo not given) 891 nM
O=C(OCC1OC(OC(=O)c2cc(O)c(O)c(OC(=O)c3cc(O)c(O)c(O)c3)c2)[C@@H](OC(=O)c2cc(O)c(O)c(OC(=O)c3cc(O)c(O)c(O)c3)c2)C(OC(=O)c2cc(O)c(O)c(OC(=O)c3cc(O)c(O)c(O)c3)c2)C1OC(=O)c1cc(O)c(O)c(OC(=O)c2cc(O)c(O)c(O)c2)c1)c1cc(O)c(O)c(OC(=O)c2cc(O)c(O)c(O)c2)c1 (stereo not given in full) 10000 nM
O=C1OCC2OC(O)C(O)C(O)C2OC(=O)c2cc(O)c(O)c(O)c2-c2c(O)c(O)c3oc(=O)c4c(c(O)c(O)c5oc(=O)c2c3c54)-c2c1cc(O)c(O)c2O (stereo not given) 398 nM
O=C(NC(=S)NNC(=O)c1ccccc1O)c1ccco1 3160 nM
O=c1c(O)cccc2cc(O)c(O)c(O)c12 1260 nM

Activity change, negative = inhibition, inactive:
COc1ccc(C(=O)COc2ccc(C)cc2NC(C)=O)cc1 1.31%
O=C(NN1C(=O)C2CCCCC2C1=O)c1ccco1 (stereo not given) -0.159%
CCCCCNc1nc2sc3c(c2c(=O)n1-c1cccc(Cl)c1)CCN(C)C3 10.2%
CC(=O)N1CCCC1(C(=O)O)c1ccccc1 (stereo not given) 3.9%
O=C(NNC(=S)Nc1ccccc1C(F)(F)F)C1CC1 1.1%
O=C(/C=C/c1ccc(O)c(O)c1)c1ccccc1O 15.8%
Cc1nc([N+](=O)[O-])cn1C(C)C -1.09%
Cc1ccc(-n2ncc(-c3nn[nH]n3)c2N)cc1 4.84%
CC(/C=N/n1c(-c2ccccn2)n[nH]c1=S)=C\c1ccccc1 -4.6%
Cc1cccc(NC(=S)N(CCN(C)C)C(C)c2ccccn2)c1 (stereo not given) 3.34% [at 22.1 µM]
Cc1nn(C)c(Sc2ccccn2)c1[N+](=O)[O-] 17.8%
CCSc1cc(Cl)nc(N)n1 17.2%
CCCSc1nnc(NC(=O)Nc2ccc(C)cc2)s1 -0.563%
Cc1ccccc1NC(=S)Nc1ccccn1 -11.9%
O=C(Nc1ccc(Cl)cc1)N1CCCC(Cn2cccc2)C1 (stereo not given) -9.6%
CCCCc1c(C)nc(N2CCCC2)[nH]c1=O 0.526%
c1ccc2oc(-c3ccn[nH]3)cc2c1 13%
CCC(C)NC(=O)CC(C)C (stereo not given) 0.673%
N/C(CC1CC1(Cl)Cl)=N\OC(=O)c1ccccc1 (stereo not given) 1.08%
Cc1ccc(NC(=S)Nc2ccccn2)cc1C 17.3%
Cc1n[nH]c(C)c1CCC(=O)N/N=C/c1cccs1 15.4%
CC(C)c1nc2oc3c(N(C)CCO)ncnc3c2c2c1CCC2 -6.9%
c1ccc(N2CCOCCOCCOCCOCC2)cc1 -0.0612%
CCC(=O)Nc1cccc(C(=O)OC)c1 1.37%
O=C(O)c1ccccc1Sc1ccccc1S(=O)(=O)NC1CCCCC1 -9.91%
Cc1cc(Cl)c2cc3ccccc3cc2n1 -4.05%
Cc1nn(C)c(=O)c(N)c1-c1cc(-c2ccc(Cl)c(Cl)c2)n[nH]1 9.21%
COc1ccc(C(=O)Nc2cccnc2Sc2ccc(Cl)cc2)cc1 -4.01%
CCC12CCCN3CCc4c(n(c5ccccc45)C(O)(C(=O)OC)C1)C32 (stereo not given) 36%
CCOC(=O)COc1nc2c(c(-c3ccco3)c1C#N)CCc1ccccc1-2 0.967%
CC1CC(C)(C)NC(=S)O1 (stereo not given) -6.64%
CC(=O)CCn1cc([N+](=O)[O-])nc1C -5.17%
Cc1onc(-c2c(Cl)cccc2Cl)c1C(=O)c1ccc(F)cc1 -0.245%
CCN(CC)c1ccc(/C=N/N2CCN(Cc3ccccc3Cl)CC2)c(O)c1 3.34%
O=C(CCl)NCCCN(C(=O)C(Cl)Cl)c1ccc([N+](=O)[O-])cc1 20.2%
CC(C)(C)OC(=O)N1CCCN(C(=O)Nc2cccc(Cl)c2)CC1 -9.47%
COc1ccc(C2Sc3ccccc3N(CCN(C)C)C(=O)C2OC(C)=O)cc1 (stereo not given) -5.56%
Cn1nc(-c2ccccc2)cc1NS(=O)(=O)c1ccccc1 14.9%
Cc1cccn(Cc2c(F)cccc2Cl)c1=O -6.17%
COc1cc(OC)c(OC)cc1/C=N/NC(=O)CCc1c(C)n[nH]c1C 18.8%
Cc1onc(-c2ccccc2)c1C(=O)NNC(=S)NC(=O)c1ccc2c(c1)OCO2 0.0734%
COCc1cc(=O)n2[nH]c(C(C)(C)C)cc2n1 -2.01%
Cc1onc(-c2ccccc2)c1C(=O)NC(=S)NNC(=O)c1ccco1 -16.1%
CCCCCc1ccc(S(=O)(=O)Nc2cc(C)ccn2)cc1 -8.73%
Cc1cc(=O)n2[nH]c(CCC(=O)O)nc2n1 14.9%
O=C1CC(N2CCN(S(=O)(=O)c3ccccc3)CC2)C(=O)N1c1ccccc1 (stereo not given) 3.16%
